Assay outcomes: PubChem, Broad Institute
This excerpt belongs to a sample that is enriched for hits.
IDE exosite FP: exo-site inhibitors of human insulin-degrading enzyme; P14735; purified IDE, FL-6b probe fluorescence polarization; stronger effect = lower value; z-score at 20 µM; 17,000 compounds, 6.3% hits; AID 1259349;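 active means z-score of -3 or lower, meaning strong loss of probe binding signal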;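 further: His-tagged human IDE residues 42-1019 made in E. coli with 30 nM FL-6b probe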
The depositor's hits bear a star; ! = not active in a repeat.

SMILES	IDE exosite FP
CN1C(=O)c2cc(NC(=O)C3CCOCC3)ccc2OC[C@H]2O[C@H](CC(=O)NCc3ccccc3F)CC[C@H]21	-0.177
COc1ccc(NC(=O)N2[C@@H]3CNC[C@H]2C3c2ccc(-c3ccc(C)cc3)cc2)cc1 (some centres not stated)	5.06
O=C(NC1CCCC1)N1CC(=O)N2[C@@H](CO)[C@H](c3ccc(-c4ccc(F)cc4)cc3)[C@@H]2C1	-0.0295
O=C(Cc1ccccc1)N1CC(=O)N2[C@@H](CO)[C@H](c3ccc(-c4cccc(F)c4)cc3)[C@@H]2C1	-2.43
CNC(=O)C[C@H]1CC[C@@H]2[C@H](COc3ccc(NC(=O)c4ccccc4F)cc3C(=O)N2C)O1	0.446
Cc1noc(C)c1NC(=O)N(C)C[C@@H]1OCc2ccccc2-c2c(n(C)c3ccccc23)C(=O)N([C@@H](C)CO)C[C@H]1C	0.61
CN(C)C(=O)c1ccc(-c2ccc([C@H]3[C@H](CO)N4C(=O)CN(C(=O)C5CCC5)C[C@@H]34)cc2)cc1	2.64
O=C(CN1CCOCC1)N1CCCCN2[C@@H](CO)[C@@H](c3ccc(Br)cc3)[C@@H]2C1	1.25
O=C(C[C@H]1C[C@@H]2c3cc(NC(=O)C4CCOCC4)ccc3O[C@@H]2[C@H](CO)O1)NCCN1CCCCC1	-0.422
COCC(=O)N1CC(=O)N2[C@H](C1)[C@@H](c1ccc(C#CC3CCCCC3)cc1)[C@@H]2CO	-10.6*
NCC[C@@H]1CC[C@@H](NC(=O)NC2CCCCC2)[C@@H](CO)O1	-0.58
COc1cccc(-c2ccc([C@H]3[C@@H](CO)N4CCCCN(S(=O)(=O)c5cccs5)C[C@@H]34)cc2)c1	2
COc1cccc(-c2ccc([C@H]3[C@@H](CO)N4CCCCN(CC5CC5)C[C@H]34)cc2)c1	-5.14*
CC(C)NC(=O)N1CCCCN2[C@H](CO)[C@H](c3ccc(C#CC4CC4)cc3)[C@H]2C1	-1.75
O=C(c1ccccc1)N1CC(=O)N2[C@H](C1)[C@@H](c1ccc(C#Cc3ccccc3)cc1)[C@@H]2CO	0.436
O=C(c1cnccn1)N1CC(=O)N2[C@H](CO)[C@H](c3ccc(-c4ccccc4)cc3)[C@@H]2C1	2.77
O=C(NC1CCCCC1)N1[C@@H]2CNC[C@H]1C2c1ccc(-c2ccccc2F)cc1 (some centres not stated)	-0.0845
COc1ccc(NC(=O)N(C)C[C@H]2OCCCC[C@H](C)Oc3ccc(NC(=O)c4ccncc4)cc3C(=O)N([C@@H](C)CO)C[C@@H]2C)cc1	0.875
CCC(=O)N1CC(=O)N2[C@H](C1)[C@H](c1ccc(C3=CCCCC3)cc1)[C@@H]2CO	0.348
Cc1cccc(-c2ccc([C@H]3[C@@H](CO)N4CCCCN(C(=O)c5ccncc5)C[C@H]34)cc2)c1	-18.3*
O=C(NC[C@@H]1[C@@H](c2ccccc2)[C@H](CO)N1Cc1cccnc1)c1ccccn1	0.749
COc1ccccc1CNC(=O)C[C@@H]1CC[C@@H]2[C@@H](COc3ccc(NC(C)=O)cc3C(=O)N2C)O1	1.78
N#C[C@H]1[C@H](c2ccccc2)[C@@H](CO)N1C(=O)c1ccc2c(c1)OCO2	-1.06
CC(C)CC#Cc1ccc([C@H]2[C@@H](CO)N3C(=O)CN(S(C)(=O)=O)C[C@H]23)cc1	3.53
COc1ccccc1-c1ccc([C@H]2[C@@H](CO)N3CCCCN(C(=O)CN4CCOCC4)C[C@H]23)cc1	-2.83
SMILES	IDE exosite FP
O=C(C1CCOCC1)N1CC(=O)N2[C@@H](CO)[C@H](c3ccc(C#Cc4cccc(F)c4)cc3)[C@@H]2C1	-6.61*
CCN(C[C@@H]1[C@H](c2ccccc2)[C@H](CO)N1C(=O)COC)S(C)(=O)=O	-0.97
O=C(Nc1ccc(F)cc1)N1CC(=O)N2[C@H](C1)[C@H](c1ccc(C#Cc3ccccc3)cc1)[C@@H]2CO	0.559
COC(=O)C[C@@H]1CC[C@@H]2[C@@H](COc3ccc(NC(=O)Nc4cccc(C#N)c4)cc3C(=O)N2C)O1	0.386
O=C(Nc1ccc(F)cc1)N1CC(=O)N2[C@H](CO)[C@@H](c3ccc(-c4ccccc4)cc3)[C@@H]2C1	-4.78*
COCC(=O)N1[C@H](CN(C)C(=O)c2ccncc2)[C@@H](c2ccccc2)[C@@H]1CO	2.4
O=C(C1CCOCC1)N1CC(=O)N2[C@@H](CO)[C@H](c3ccc(/C=C/c4ccccc4)cc3)[C@@H]2C1	-4.5*
O=C(C1CCOCC1)N1CC(=O)N2[C@H](C1)[C@@H](c1ccc(C#Cc3cccc(F)c3)cc1)[C@@H]2CO	-9.43*
COc1ccccc1-c1ccc([C@H]2[C@H](CO)N3CCCCN(C(=O)CN4CCOCC4)C[C@@H]23)cc1	-3.22*
O=C(NC1CCCCC1)N1CC(=O)N2[C@@H](CO)[C@@H](c3ccc(-c4ccccc4)cc3)[C@@H]2C1	-3.66*
CC(C)C#Cc1ccc([C@@H]2[C@@H](CO)N3CCCCN(S(=O)(=O)Cc4ccccc4)C[C@H]23)cc1	1.18
O=C(NC1CCCC1)N1CCCCN2[C@@H](CO)[C@@H](c3ccc(/C=C/c4ccccc4)cc3)[C@@H]2C1	-8.36*
O=S(=O)(c1ccccc1F)N1CCCCN2[C@H](C1)[C@H](c1ccc(-c3ccccc3)cc1)[C@@H]2CO	0.639
O=C(Cc1cccnc1)N1CC(=O)N2[C@H](C1)[C@H](c1ccc(-c3cccc(F)c3)cc1)[C@@H]2CO	-1.88
Cc1cccc(-c2ccc([C@H]3[C@@H](CO)N4CCCCN(S(=O)(=O)c5ccccc5F)C[C@H]34)cc2)c1	-3.53*
Cc1cccc(-c2ccc([C@@H]3[C@H](CO)N4CCCCN(Cc5cncnc5)C[C@@H]34)cc2)c1	-7.52*
OC[C@@H]1[C@@H](c2ccc(-c3cccc(F)c3)cc2)[C@@H]2CN(Cc3cncnc3)CCCCN12	0.632
CO[C@@H]1CN(C)C(=O)c2cc(NC(C)=O)ccc2OC[C@@H](C)N(Cc2ccncc2)C[C@H]1C	-0.201
O=C1CCC(=O)N[C@@H](c2ccccc2)C/C=C\CCN1	-0.77
Cc1ccccc1-c1ccc([C@H]2[C@@H](CO)N3C(=O)CN(C(=O)c4cccnc4)C[C@H]23)cc1	-17.2*
O=S(=O)(Cc1ccccc1)N1CCCCN2[C@H](C1)[C@H](c1ccc(C#Cc3ccccc3)cc1)[C@@H]2CO	5.89
O=C(c1cnccn1)N1CC(=O)N2[C@H](CO)[C@H](c3ccc(-c4ccc(F)cc4)cc3)[C@H]2C1	4
O=C(Cc1cccnc1)N1CC(=O)N2[C@H](C1)[C@@H](c1ccc(C#CC3CC3)cc1)[C@@H]2CO	-0.419
CC(C)C#Cc1ccc([C@H]2[C@H]3CN(S(=O)(=O)c4ccccc4)CC(=O)N3[C@H]2CO)cc1	-0.728
COc1ccc(-c2ccc(C3[C@@H]4CN(Cc5ccccn5)C[C@H]3N4)cc2)cc1 (some centres not stated)	3.72
C/C=C/c1ccc([C@@H]2[C@@H](CO)N3CCCCN(S(=O)(=O)c4cccc(C)c4)C[C@@H]23)cc1	3.52
COc1ccc(S(=O)(=O)Nc2ccc3c(c2)C(=O)N([C@@H](C)CO)C[C@H](C)[C@@H](CN(C)S(=O)(=O)c2ccc(Cl)cc2)OCCCC[C@@H](C)O3)cc1	2
O=C(Cc1ccccn1)N1CC(=O)N2[C@H](CO)[C@@H](c3ccc(C#CC4CCCCC4)cc3)[C@@H]2C1	0.0481
